NLRP3 yeast inh – NALP3 inhibition in yeast. Yeast reconstituted NLRP3/ASC/caspase-1, beta-gal luminescence, 24 h. inhibition, % at 10 µM. actives 0.39% (n = 330,000). AID 2825;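 active = inhibition of 50% or more; inactive = inhibition below 50%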;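 also: plate controls were induced DMSO wells for no effect and uninduced yeast grown without galactose for full effect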
NALP1 inh – NALP1 inhibition | S. cerevisiae NALP1/ASC/caspase-1 growth, X-gal OD620, 72 h | inhibition, % at 10 µM | actives 0.61% (n = 280,000); in the data active = inhibition mostly above about 24%, no sharp cut-off; inactive = mostly below about 32%
TIM10 inh – inhibits growth of TIM10 yeast strain; S. cerevisiae TIM10 strain growth, BacTiter-Glo luminescence, 24 h; inhibition, % at 10 µM; actives 1.4% (n = 330,000); AID 463195;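 active = inhibition of 40% or more at the single tested concentration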;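 also: wild-type TIM10 isogenic control strain grown at permissive 25 °C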
tim23-1 inh – growth inhibitors of tim23-1 mutant yeast; S. cerevisiae tim23-1 growth, BacTiter-Glo luminescence, 24 h; inhibition, % at 20 µM; actives 1.3% (n = 330,000); AID 463212;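 active = growth inhibition of the mutant yeast at or above 50%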;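 also: temperature-sensitive mutant grown at 25 °C; plate controls were DMSO-treated mutant yeast for no effect and medium wells lacking yeast for full effect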
PfHsp90 set2 – inhibits growth of yeast expressing Plasmodium falciparum Hsp90; S. cerevisiae expressing PfHsp90, BacTiter-Glo ATP, 48 h; yeast lacking PDR1 and PDR3 efflux regulators; inhibition, % at 9.4 µM; actives 0.32% (n = 310,000); AID 504621;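 active = every replicate shows inhibition above about 80%, whatever the replicate mean, limit read from the data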;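 also: 0% = DMSO neutral controls and 100% = 20 µM radicicol positive controls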
tim10-1 inh – growth inhibitors of tim10-1 mutant yeast; AID 463190; actives 2.2% (n = 330,000); S. cerevisiae tim10-1 ts strain growth, BacTiter-Glo, 24 h; inhibition, % at 20 µM;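 active = inhibition of at least 40%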;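 also: mutant grown at 25 °C; 0% = DMSO wells with yeast and 100% = wells holding no yeast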
tim10-1 conf – tim10-1 yeast growth inhibition, confirmed. shares compounds with tim10-1 inh. S. cerevisiae tim10-1 ts strain growth, BacTiter-Glo, 24 h. AID 463213. inhibition, % at 20 µM. actives 56% (n = 7,400);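 active = inhibition of yeast growth at or above a set limit in either of two repeat tests at 20 µM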;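 also: tim10-1 mutant grown at permissive 25 °C to find synthetic lethal compounds; 0% = DMSO yeast wells and 100% = medium wells without yeast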
The depositor's hits bear a star; ? = inconclusive; . = not tested or not shown. A selection: hits, their analogues and other compounds. The true share with any hit is near 4.2%.

SMILES	NLRP3 yeast inh	NALP1 inh	TIM10 inh	tim23-1 inh	PfHsp90 set2	tim10-1 inh	tim10-1 conf
COc1ccc(-n2c(=O)c3c4c(sc3n3c(=S)[nH]nc23)COC(C(C)C)C4)cc1 (stereo not given)	28	-9	19	6	.	2	.
O=C(CCNc1cc(Cl)cc(Cl)c1)c1cccs1	12	14	35	42	-38	46*	19
Cc1ccccc1N/C(=N/S(=O)(=O)c1cc(F)ccc1F)c1ccccc1	7	4	11	19	4	27	.
O=C1CC(N2CCN(c3ccccc3Cl)CC2)C(=O)N1c1ccccc1 (stereo not given)	17	10	-12	11	2	49*	19
CCc1c(C)[nH]c2ccc(OC)cc2c1=S	15	1	16	24	2	46*	36*
O=C(/C=C/c1ccc(Cl)cc1Cl)N1CCN(c2ccc([N+](=O)[O-])c(N3CCOCC3)c2)CC1	6	26	13	13	-35	42*	16
C/C(=N\NC(=O)c1nnn(-c2nonc2N)c1CN(C)c1ccccc1)c1ccccc1O	21	0	25	26	-8	62*	3
CCCCCn1cnnc1SCC(=O)c1c(N)n(C2CC2)c(=O)[nH]c1=O	17	.	1	-2	.	-4	.
Cc1ccccc1/C=C/C(=O)c1ccc([N+](=O)[O-])o1	42	.	-8	-7	.	67*	71*
CC(NC(=O)C12CC3CC(CC(C3)C1)C2)c1ccc(F)cc1 (stereo not given)	-9	30	9	13	-11	28	.
Cc1ccnc(NC(=O)CSc2nnc3c(n2)[nH]c2ccccc23)c1	1	16	9	0	.	-3	.
O=C1[C@@H]2Cc3c([nH]c4ccccc34)C(c3cccc([N+](=O)[O-])c3)N2C(=O)CN1C1CCN(Cc2ccccc2)CC1 (stereo not given in full)	22	19	25	2	19	11	.
CC(C)c1ccc(NC(=O)C2CC3CCC2C3)cc1 (stereo not given)	44	17	22	37	2	-15	.
CCCCCC(=O)Nc1ccc(Cl)cn1	8	21	-8	7	-3	-8	.
CCOc1cccc2cc(-c3nnc(NCc4ccco4)s3)c(=O)oc12	2	-28	23	23	-15	40*	21
CC(C)c1ccc(Nc2c([N+](=O)[O-])c(=O)n(C)c3ccccc23)cc1	30	-23	7	15	14	51*	52*
CC(C)Oc1ccc(Cl)cc1Nc1nc(NCCO)nc(N2CCCC2)n1	22	.	14	40	-30	41*	8
COc1ccc(S(=O)(=O)Cc2ccc(C(=O)N3CCN(c4ccc(Cl)cc4)CC3)o2)cc1	6	-2	25	35	30	46*	18
CC1(C)CC(=O)c2cc(NC(=O)c3ccc(F)cc3)c(=O)oc2C1	8	-6	-1	-3	.	11	.
CN(CC(=O)Nc1cccc(F)c1)C(=O)c1cc([N+](=O)[O-])ccc1N1CCOCC1	19	.	-7	2	-13	-3	.
Cc1cc(C)n(-c2ccn(Cc3ccc(Cl)cc3Cl)c(=O)n2)n1	-1	27	16	43	.	40*	28
COc1ccc(N2CCN(S(=O)(=O)c3c(C)[nH]c(C)c3C(=O)N3CCCC3)CC2)cc1	14	-5	6	-10	-9	-8	.
COc1ccc(OC)c(-n2c(SCC(=O)Nc3cc(C)on3)nnc2-c2c[nH]c3ccccc23)c1	0	-2	9	20	-2	52*	3
Cc1ccccc1OCC(=O)N/N=C/c1cc2ccccc2nc1Cl	24	-41	36	12	-15	24	.
Cc1ccc(/C=C2\CCC3=C2OC(N)=C(C#N)C3c2ccc(C)cc2)cc1 (stereo not given)	3	4	20	38	-10	46*	34*
SMILES	NLRP3 yeast inh	NALP1 inh	TIM10 inh	tim23-1 inh	PfHsp90 set2	tim10-1 inh	tim10-1 conf
N#Cc1cc(O)c(-n2nnc3ccccc32)cc1C#N	2	19	7	6	-21	-2	.
O=C(Cc1ccccc1F)c1ccc(O)cc1O	7	-4	22	50	-4	43*	31*
O=C(O)c1cc2ccc3cccc4ccc(c1)c2c34	17	14	34	33	-9	43*	23
N#C/C(=C/c1ccc(N2CCCCCC2)o1)c1ccc(Cl)cc1	35	18	39	48	104*	47*	28
O=C(Nc1ccc(Cl)cn1)C1C(c2ccccc2)C1(Cl)Cl (stereo not given)	17	-8	9	47	-1	46*	34*
CCCNC(=O)c1c(O)c2cccc3c2n(c1=O)CCC3	.	-1	.	.	15	.	.
C=CC[C@@H]1Cc2c(Br)ccc(Br)c2[C@@H](CC=C)N1	9	9	-2	29	9	41*	28
O=C(Oc1ccc(N(C(=O)c2ccncc2)S(=O)(=O)c2ccc(Cl)cc2)cc1)c1ccncc1	5	5	3	19	?	-57	.
CC1(C)Cc2c(sc(NC(=O)C(=O)N3CCCC3)c2C#N)CO1	2	8	15	27	15	41*	9
CNC(=O)c1c(NC(=O)c2ccco2)sc2c1CCC2	27	25	18	45	0	41*	17
CC(C(=O)OCC(=O)Nc1ccc(S(N)(=O)=O)cc1)N1C(=O)c2ccccc2C1=O (stereo not given)	7	.	-4	-12	12	-6	.
CCCCOc1ccc(C(=O)C(CN2CCOCC2)c2ccccc2)cc1 (stereo not given)	24	-7	34	1	-14	44*	35*
Nc1ccc(Oc2ccc3nc(-c4ccccc4)c(-c4ccccc4)nc3c2)cc1	-1	-1	11	46	-48	35	.
CCOC(=O)/C(=C\c1ccccc1)NC(=O)c1ccccc1	-18	-1	22	21	8	31	.
Cc1cc(C)c(C#N)c(SCC(=O)N(CCC#N)c2ccc3c(c2)OCCO3)n1	12	.	0	16	18	15	.
Cc1ccc(C(=O)NCC(c2ccc(F)cc2)N2CCOCC2)cc1S(=O)(=O)N1CCOCC1 (stereo not given)	.	.	.	.	4	.	.
O=C(CCN1CCC(c2ccccc2)C1)c1cccs1 (stereo not given)	41	0	3	4	.	13	.
O=C1CN(C(=O)COC(=O)c2ccccc2Br)c2ccccc2N1	8	.	12	0	2	15	.
COc1ccc(-c2cc(=O)oc3c(C)c(OC(C)C(=O)Nc4ccc(CN5CCOCC5)cc4)ccc23)cc1 (stereo not given)	11	35	10	42	-28	43*	-38
O=C(O)C1CCC(C(=O)O)SS1 (stereo not given)	.	.	.	.	-3	.	.
CC(C)(C)N(Cc1ccccc1)C(=O)COC(=O)CN1C(=O)NC2(CCCC2)C1=O	1	15	3	11	-2	-8	.
CC(C)(C)C(=O)O/N=C(\N)c1c(Cl)cccc1Cl	5	22	2	4	-5	5	.

Compound activity as filed in PubChem BioAssay.
